Data published in PubChem BioAssay (NCATS).
Inconclusive results are not listed. For part of these data: Results with a measured potency or affinity are listed apart. The source made the active and inactive calls.

How the values were obtained:
[1] = Ebola virus entry assay, green channel fluorescence
[2] = Ebola virus entry assay, blue channel fluorescence
[3] = Ebola virus entry assay, reporter ratio channel; AC50: Channel type: primary unless noted; outcome: Channel type: primary unless noted
[4] = Ebola virus entry assay, blue channel (ratio component)
[5] = Ebola virus entry cell assay, ratio channel
[6] = qHTS assay for measurement of the activity of small molecule inhibitors on Zika virus induced Caspase-3 activity in human iPSC derived neural progenitor cells (hNPCs) (AID 1224857; active = well fitted inhibition curve with a large enough effect; note: nearly all actives have a fitted effect of over 65% in size); conditions: hNPCs ZIKV-induced caspase-3/7, Caspase-Glo luminescence, 6 h; series mostly up to 45.7 µM
How it was run: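 Zika virus (2 FFU/cell) infection of human iPSC-derived NPCs, 6 h, following 1 h compound preincubation. Read-out: Caspase-Glo 3/7 luminescence.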

For `O=c1[nH]c(=O)n([C@H]2C[C@H](O)[C@@H](CO)O2)cc1F`, the outcome [1] was “inactive”, the outcome [2] was “inactive” and the outcome [3] was “inactive”. The outcome [4] was “inactive” and the outcome [5] was “inactive”.

In the case of `Cn1nnc2c(C(N)=O)ncn2c1=O`, the outcome [1] is reported as “inactive”, the outcome [2] is reported as “inactive” and the outcome [3] is reported as “inactive”. For the same compound, the outcome [4] was “inactive” and the outcome [5] was “inactive”.

In the case of `CC(C)(C)NCC(O)COc1ccc(NC(=O)NC2CCCCC2)cc1` (stereo not given), the outcome [1] is reported as “inactive” and the AC50 [3] is reported as 39.8 µM (active).

For `Nc1ccc(C(=O)Nc2ccccc2N)cc1`, the outcome [1] was “inactive”, the outcome [3] was “inactive” and the outcome [4] was “inactive”.

In the case of `CCCCCCCCCCCCCCCCOP(=O)([O-])OCC[N+](C)(C)C`, the outcome [1] is reported as “inactive” and the outcome [3] is reported as “inactive”.

In the case of `Cc1cc(O)c2c(O)c3c(O)cccc3cc2c1`, the outcome [1] is reported as “inactive”, the outcome [3] is reported as “inactive” and the outcome [4] is reported as “inactive”.

With `S=P(N1CC1)(N1CC1)N1CC1` the outcome [1] was “inactive”, the outcome [2] was “inactive” and the outcome [3] was “inactive”. The outcome [4] was “inactive” and the outcome [5] was “inactive”.

For `NCCCCCC(=O)O`, the outcome [1] was “inactive”, the outcome [2] was “inactive” and the outcome [3] was “inactive”. For the same compound, the outcome [5] was “inactive”.

In the case of `CCCC(O)C(CC)CO` (stereo not given), the outcome [1] is reported as “inactive”, the outcome [3] is reported as “inactive” and the outcome [4] is reported as “inactive”.

With `COc1ccc2[nH]cc(CCNC(C)=O)c2c1` the outcome [1] was “inactive”, the outcome [3] was “inactive” and the outcome [4] was “inactive”.

For `CCCC(=O)Nc1ccc(O)c(C(C)=O)c1`, the outcome [1] was “inactive”, the outcome [3] was “inactive” and the outcome [4] was “inactive”.

For `C=CCC1([C@H](C)CCC)C(=O)NC(=O)NC1=O`, the outcome [1] was “inactive”, the outcome [2] was “inactive” and the outcome [3] was “inactive”. For the same compound, the outcome [4] was “inactive”, the outcome [5] was “inactive” and the outcome [6] was “inactive”.

With `Clc1ccc2nsnc2c1NC1=NCCN1` the outcome [1] was “inactive”, the outcome [2] was “inactive” and the outcome [3] was “inactive”. The outcome [4] was “inactive” and the outcome [5] was “inactive”.

In the case of `CCn1cc(C(=O)O)c(=O)c2cc(F)c(N3CCNC(C)C3)c(F)c21` (stereo not given), the outcome [1] is reported as “inactive”, the outcome [2] is reported as “inactive” and the outcome [3] is reported as “inactive”. The outcome [4] was “inactive” and the outcome [5] was “inactive”.

In the case of `CC(=O)NC(=O)c1ccccc1O`, the outcome [1] is reported as “inactive”, the outcome [3] is reported as “inactive” and the outcome [4] is reported as “inactive”.

For `COC(=O)c1ccccc1C(=O)c1ccc(OCCN2CCCCC2)cc1`, the outcome [1] was “inactive” and the AC50 [3] was 14.1 µM (active).

For `Cc1ccccc1C(=O)N1CC/C(=N\OS(=O)(=O)O)c2ccc(Cl)cc21`, the outcome [1] was “inactive”, the outcome [3] was “inactive” and the outcome [4] was “inactive”.

For `C[N+](C)(C)CC(O)CC(=O)[O-]` (stereo not given), the outcome [1] was “inactive”, the outcome [2] was “inactive” and the outcome [3] was “inactive”. For the same compound, the outcome [4] was “inactive” and the outcome [5] was “inactive”.

For `COc1cc(C=C2CCC/C(=C\c3ccc(O)c(OC)c3)C2=O)ccc1O`, the outcome [1] was “inactive” and the AC50 [3] was 28.2 µM (active).

For `CCc1cccc(CC)c1NC(=O)CN(CC(=O)O)CC(=O)O`, the outcome [1] was “inactive”, the outcome [3] was “inactive” and the outcome [4] was “inactive”.

With `CC(C(=O)O)c1ccc2c(c1)[nH]c1ccc(Cl)cc12` (stereo not given) the outcome [1] was “inactive”, the outcome [3] was “inactive” and the outcome [4] was “inactive”.

With `CCN(Cc1ccncc1)C(=O)C(CO)c1ccccc1` (stereo not given) the outcome [1] was “inactive”, the outcome [3] was “inactive” and the outcome [4] was “inactive”.

In the case of `O=C(O)c1c(O)c(-c2ccccc2)nc2ccccc12`, the outcome [1] is reported as “inactive”, the outcome [3] is reported as “inactive” and the outcome [4] is reported as “inactive”.

In the case of `O=C(O)c1ccc[n+]([O-])c1`, the outcome [1] is reported as “inactive”, the outcome [3] is reported as “inactive” and the outcome [4] is reported as “inactive”.

With `O=C(Oc1ccccc1C(=O)O)c1ccccc1O` the outcome [1] was “inactive”, the outcome [3] was “inactive” and the outcome [4] was “inactive”.

In the case of `COC(=O)C1=C(C)NC(C)=C(C(=O)OCCc2ccc(N3CCN(C(c4ccccc4)c4ccccc4)CC3)cc2)C1c1cccc([N+](=O)[O-])c1` (stereo not given), the outcome [1] is reported as “inactive”, the outcome [3] is reported as “inactive” and the outcome [4] is reported as “inactive”.

For `Cc1c(F)c(N2CCNC(C)C2)cc2c1c(=O)c(C(=O)O)cn2C1CC1` (stereo not given), the outcome [1] was “inactive”, the outcome [3] was “inactive” and the outcome [4] was “inactive”.

In the case of `Nc1c[n+](N2CCOCC2)no1`, the outcome [1] is reported as “inactive”, the outcome [3] is reported as “inactive” and the outcome [4] is reported as “inactive”.

With `Cc1ccc(C(=O)c2ccc(CC(=O)O)n2C)cc1` the outcome [1] was “inactive”, the outcome [3] was “inactive” and the outcome [4] was “inactive”.

For `CCCc1c(OCCCCc2nn[nH]n2)ccc(C(C)=O)c1O`, the outcome [1] was “inactive”, the outcome [3] was “inactive” and the outcome [4] was “inactive”.

For `CC[C@]12CCCN3CCc4c(n(c5ccccc45)[C@@](O)(C(=O)OC)C1)[C@@H]32`, the outcome [1] was “inactive”, the outcome [3] was “inactive” and the outcome [4] was “inactive”.

With `CCN1CCC[C@H]1CNC(=O)c1c(O)c(Cl)cc(Cl)c1OC` the outcome [1] was “inactive”, the outcome [3] was “inactive” and the outcome [4] was “inactive”.

For `Cc1nc(-c2ccc(Cl)cc2)oc1COC(C)(C)C(=O)O`, the outcome [1] was “inactive”, the outcome [3] was “inactive” and the outcome [4] was “inactive”.

In the case of `CCCCCCCC(=O)[O-].CCCCCCCC(=O)[O-].[Zn+2]`, the outcome [1] is reported as “inactive”, the outcome [3] is reported as “inactive” and the outcome [4] is reported as “inactive”.

In the case of `Cc1c(NC(=O)c2cccnc2)c(=O)n(-c2ccccc2)n1C`, the outcome [1] is reported as “inactive”, the outcome [3] is reported as “inactive” and the outcome [4] is reported as “inactive”.

In the case of `CCCCCCCC/C=C\CCCCCCCC(=O)NCc1ccc(O)c(OC)c1`, the outcome [1] is reported as “inactive”, the outcome [3] is reported as “inactive” and the outcome [4] is reported as “inactive”.

In the case of `Cc1ccc(-c2ccccc2C#N)cc1`, the outcome [1] is reported as “inactive”, the outcome [3] is reported as “inactive” and the outcome [4] is reported as “inactive”.

With `NS(=O)(=O)c1ccc(Cl)c(S(N)(=O)=O)c1` the outcome [1] was “inactive”, the outcome [3] was “inactive” and the outcome [4] was “inactive”.

For `CN(CC1(C)CCCO1)S(=O)(=O)c1ccc(Cl)c(S(N)(=O)=O)c1` (stereo not given), the outcome [1] was “inactive”, the outcome [3] was “inactive” and the outcome [4] was “inactive”.

For `Nc1ncnc2c1ncn2Cc1c(F)cccc1Cl`, the outcome [1] was “inactive”, the outcome [3] was “inactive” and the outcome [4] was “inactive”.

For `CCOC(=O)NNc1ccc(N(CC)CC(C)O)nn1` (stereo not given), the outcome [1] was “inactive”, the outcome [3] was “inactive” and the outcome [4] was “inactive”.

In the case of `NCCNCCNCCN`, the outcome [1] is reported as “inactive”, the outcome [3] is reported as “inactive” and the outcome [4] is reported as “inactive”.

With `CC(C)(C)NCC(O)COc1cccc2c1C[C@H](O)[C@H](O)C2` (stereo not given in full) the outcome [1] was “inactive”, the outcome [3] was “inactive” and the outcome [4] was “inactive”.

In the case of `Cc1ccsc1/C=C/C1=NCCCN1C`, the outcome [1] is reported as “inactive”, the outcome [3] is reported as “inactive” and the outcome [4] is reported as “inactive”.

In the case of `CCN(CC)CCNC(=O)c1cc(S(C)(=O)=O)ccc1OC`, the outcome [1] is reported as “inactive”, the outcome [3] is reported as “inactive” and the outcome [4] is reported as “inactive”.

For `CC(=O)OCC(=O)[C@@]1(O)CC[C@H]2[C@@H]3CCC4=CC(=O)CC[C@]4(C)[C@H]3C(=O)C[C@@]21C`, the outcome [1] was “inactive”, the outcome [3] was “inactive” and the outcome [4] was “inactive”.

For `CCOC(=O)c1ccccc1O`, the outcome [1] was “inactive”, the outcome [3] was “inactive” and the outcome [4] was “inactive”.

For `CCOc1nc2cccc(C(=O)O)c2n1Cc1ccc(-c2ccccc2-c2nn[nH]n2)cc1`, the outcome [1] was “inactive”, the outcome [3] was “inactive” and the outcome [4] was “inactive”.

For `CC(C)Cn1cnc2c(N)nc3ccccc3c21`, the outcome [1] was “inactive”, the outcome [3] was “inactive” and the outcome [4] was “inactive”.

For `NC(=O)c1ccccc1O`, the outcome [1] was “inactive”, the outcome [3] was “inactive” and the outcome [4] was “inactive”.

In the case of `COC(=O)c1ccc(NC(C)=O)cc1OC`, the outcome [1] is reported as “inactive”, the outcome [3] is reported as “inactive” and the outcome [4] is reported as “inactive”.

In the case of `CCCCCCCCCCCC(=O)[O][Sn]([CH2]CCC)([CH2]CCC)[O]C(=O)CCCCCCCCCCC`, the outcome [1] is reported as “inactive”, the outcome [3] is reported as “inactive” and the outcome [4] is reported as “inactive”.

With `O=C1CC2(CCCC2)CC(=O)N1` the outcome [1] was “inactive”, the outcome [3] was “inactive” and the outcome [4] was “inactive”.

In the case of `CN[C@@H]1[C@@H](O)[C@@H](O[C@@H]2[C@H](O)[C@H](O[C@H]3OC(CN)=CC[C@H]3N)[C@@H](N)C[C@H]2N)OCC1(C)O` (stereo not given in full), the outcome [1] is reported as “inactive”, the outcome [3] is reported as “inactive” and the outcome [4] is reported as “inactive”.

For `OCc1cccnc1`, the outcome [1] was “inactive”, the outcome [3] was “inactive” and the outcome [4] was “inactive”.

With `CC(=O)N[C@@H](CC(C)C)C(=O)O` the outcome [1] was “inactive”, the outcome [3] was “inactive” and the outcome [4] was “inactive”.

With `O=C(NC(Cc1cc(=O)[nH]c2ccccc12)C(=O)O)c1ccc(Cl)cc1` (stereo not given) the outcome [1] was “inactive”, the outcome [3] was “inactive” and the outcome [4] was “inactive”.

For `O=C(O)c1cc(=O)c2c(OCC(O)COc3cccc4oc(C(=O)O)cc(=O)c34)cccc2o1`, the outcome [1] was “inactive”, the outcome [3] was “inactive” and the outcome [4] was “inactive”.

With `CC(C)OC(=O)OCOP(=O)(CO[C@H](C)Cn1cnc2c(N)ncnc21)OCOC(=O)OC(C)C` the outcome [1] was “inactive”, the outcome [3] was “inactive” and the outcome [4] was “inactive”.

In the case of `CCCCCCOc1ccccc1C(N)=O`, the outcome [1] is reported as “inactive”, the outcome [3] is reported as “inactive” and the outcome [4] is reported as “inactive”.

With `CCCCOC(=O)c1ccc(O)cc1` the outcome [1] was “inactive”, the outcome [3] was “inactive” and the outcome [4] was “inactive”.
